Potency, outcome and max response data for six molecules are collected here from PubChem BioAssay (NCATS).

One experiment concerns CRL-7250. Description: Cytotoxic Profiling of Annotated Libraries Using Quantitative High-Throughput Screening (AID 1296008). For max response: % is set by controls: 0 for no effect and ±100 for the full control effect. The note with it: Five cell lines viability, CellTiter-Glo ATP luminescence, 48-72 h; max response: active compounds read low. Put shortly:
(§1)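 Cells exposed to compounds for 48 or 72 hr at 37 degrees Celsius. Viability read as ATP-coupled luminescence with CellTiter-Glo after 10 min at room temperature.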
(Cellular ATP, detected with luciferase, serves as a proxy for viable cell number.)

The test system of a further experiment is HEK293. Described as above. The note with it: Five cell lines viability, CellTiter-Glo ATP luminescence, 48-72 h; max response: active compounds read low. The method in brief: as §1
The subject of a further experiment is PC15. Description: qHTS profiling for inhibitors of Plasmodium falciparum proliferation (AID 504749). To be noted: P. falciparum in erythrocytes, SYBR Green DNA, 72 h; series mostly up to 28.7 µM. Put shortly:
(§2)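 SYBR Green fluorescence (ex 485 nm, em 535 nm) reports parasite DNA after 72 h compound exposure of infected red cells at 0.3% parasitemia, 2.5% hematocrit; signal normalized to 0.29 uM artemisinin and vehicle wells.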
On the technique in general: In qHTS, concentration-response curves come from the screen itself.

In a further experiment the test system is PC49. The description is as above. To be noted: P. falciparum in erythrocytes, SYBR Green DNA, 72 h; series mostly up to 28.7 µM. Put shortly:
as §2

The next experiment relates to TAB109. The experiment is described as above. To be noted: P. falciparum in erythrocytes, SYBR Green DNA, 72 h; series mostly up to 28.7 µM. The method in brief:
as §2

For the next experiment, the system named is TAB165. Described as above. The note with it: P. falciparum in erythrocytes, SYBR Green DNA, 72 h; series mostly up to 28.7 µM. Put shortly:
as §2

A further experiment relates to W2. The experiment is described as above. The note with it: P. falciparum in erythrocytes, SYBR Green DNA, 72 h; series mostly up to 28.7 µM. The method in brief: as §2
Another experiment concerns PC26. The description is as above. To be noted: P. falciparum in erythrocytes, SYBR Green DNA, 72 h; series mostly up to 28.7 µM. Put shortly: as §2
The next experiment relates to SC27B. The description is as above. The note with it: P. falciparum in erythrocytes, SYBR Green DNA, 72 h; series mostly up to 28.7 µM. The method in brief: as §2
The next experiment has as its system TAB113. Described as above. To be noted: P. falciparum in erythrocytes, SYBR Green DNA, 72 h; series mostly up to 28.7 µM. Put shortly:
as §2

Values joined by “and” are separate entries in the source; they are usually repeats but may differ in a detail not shown here. Equal entries are not always repeated. Results filed as inconclusive are left out. Some compounds were tested as several samples or in several runs, with calls that do not always agree. A number with no mark means an inactive call. Active and inactive are the calls of the source. Calls come from the whole dose curve; as a rule, active = well fitted inhibition curve with a large enough effect; inconclusive = small, poorly fitted or top-dose-only effect; inactive = flat fitted curve, though single readings scatter.
Note: nearly all actives have a fitted effect of over 60% in size.
Potency is the fitted concentration of half-maximal effect.

Take `Nc1cc(C(F)(F)F)c(-c2cc(N3CCOCC3)nc(N3CCOCC3)n2)cn1`: the Potency in the experiment with CRL-7250 was 2.06 µM (active); in the experiment on HEK293 it was 935 nM (active) and 2.31 µM (active).
Turning to `COc1cc(C(=O)NS(=O)(=O)c2ccccc2C)ccc1Cc1cn(C)c2ccc(NC(=O)OC3CCCC3)cc12`, the Potency entry in the experiment on PC15, in the experiment on PC49, in the experiment with TAB109 and with TAB165 was “inactive” throughout. Further, the Potency with W2 was 7.57 µM (active). In addition, the result in the experiment on CRL-7250 was inactive.
As for `CC(C)c1cnn2c(NCc3ccccc3)cc(N[C@@H](CO)[C@H](O)CO)nc12`, the Potency was 0.296 µM (active) in the experiment on CRL-7250; 332 nM (active) and 1.03 µM (active) in the experiment on HEK293.
With `CC=CC1=C(C(=O)O)N2C(=O)[C@H](NC(=O)[C@H](N)c3ccc(O)cc3)[C@@H]2SC1`, the Potency result in the experiment with PC15, in the experiment on PC26, with PC49, in the experiment with SC27B, in the experiment on TAB109 and with TAB113 was “inactive” throughout. Besides, the Potency entry in the experiment with TAB165 and in the experiment with W2 was “inactive” each time. Besides, the max response was 1.71% in the experiment on CRL-7250 and -2.68% in the experiment with HEK293.
As to `C[C@]12CC[C@H](O)CC1=CCC1C2CC[C@]2(C)C(n3cnc4ccccc43)=CCC12` (stereo partly specified), the max response in the experiment on CRL-7250 is -7.08%. Further, in the experiment on HEK293, the Potency was 14.6 µM (active) and the max response is -24.7%.
`CCCCCCCCCC(=O)N[C@@H](Cc1c[nH]c2ccccc12)C(=O)N[C@H](CC(N)=O)C(=O)N[C@@H](CC(=O)O)C(=O)N[C@@H]1C(=O)NCC(=O)N[C@@H](CCCN)C(=O)N[C@@H](CC(=O)O)C(=O)N[C@H](C)C(=O)N[C@@H](CC(=O)O)C(=O)NCC(=O)N[C@H](CO)C(=O)N[C@@H]([C@@H](C)CC(=O)O)C(=O)N[C@@H](CC(=O)c2ccccc2N)C(=O)O[C@@H]1C`: the molecule was called inactive with CRL-7250. Moreover, in the experiment on HEK293, the max response was 3.78% and the molecule was classed as inactive.
